Among all 5,500 compounds or so, about 2,000 (36%) were called active. Roughly 18% stayed inconclusive and do not appear here. This is one part of the list. Unmarked numbers belong to inactive results. Cut-off read from the data, not from the text of the source: active = normalized growth mostly below about 0.91 (no sharp cut-off); inconclusive = no clear call, values can overlap the other calls; inactive = mostly above about 0.92.
Test: chemical genetic growth profiling, strain panel (AID 1159580);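 note: tested at 20 µM; growth read once vehicle control cultures reached saturation at 30 °C; 1 = growth at the plate median or of vehicle wells; lower values mean less growth of the strain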
Settings: growth OD

Question: For `CC(=O)N(O)CCCCCNC(=O)CCC(=O)N(O)CCCCCNC(=O)CCC(=O)N(O)CCCCCN`, which normalized growth (S. cerevisiae deletion strains, locus YJR066W, strain TOR1, hits give low values) is on record?
Answer: 0.95

Question: What about the normalized growth (S. cerevisiae deletion strains, locus YJR075W, strain HOC1, hits give low values) of the same compound?
Answer: 1.01

Question: What about the normalized growth (S. cerevisiae deletion strains, locus YKL009W, strain mrt4, hits give low values) of the same compound?
Answer: 1.01

Question: And the normalized growth (S. cerevisiae deletion strains, locus YKL068W, hits give low values)?
Answer: 1.05

Question: What about the normalized growth (S. cerevisiae deletion strains, locus YKL085W, strain MDH1 (second series), hits give low values) of the same compound?
Answer: 1.02

Question: What about the normalized growth (S. cerevisiae deletion strains, locus YKL085W, strain MDH1, hits give low values) of the same compound?
Answer: 1.02

Question: What about the normalized growth (S. cerevisiae deletion strains, locus YKL160W, strain elf1, hits give low values) of the same compound?
Answer: 0.998

Question: And the normalized growth (S. cerevisiae deletion strains, locus YKL190W, strain CNB1, hits give low values)?
Answer: 1.01

Question: And the normalized growth (S. cerevisiae deletion strains, locus YKR001C, strain vps1, hits give low values)?
Answer: 0.966

Question: What about the normalized growth (S. cerevisiae deletion strains, locus YKR026C, strain gcn3, hits give low values) of the same compound?
Answer: 1.03

Question: What about the normalized growth (S. cerevisiae deletion strains, locus YKR091W, strain srl3, hits give low values) of the same compound?
Answer: 1.01

Question: And the normalized growth (S. cerevisiae deletion strains, locus YLL001W, strain dnm1, hits give low values)?
Answer: 0.991

Question: What about the normalized growth (S. cerevisiae deletion strains, locus YLL026W, hits give low values) of the same compound?
Answer: 0.997

Question: What about the normalized growth (S. cerevisiae deletion strains, locus YLL041C, strain sdh2, hits give low values) of the same compound?
Answer: 1

Question: What about the normalized growth (S. cerevisiae deletion strains, locus YLR027C, strain aat2, hits give low values) of the same compound?
Answer: 1

Question: What about the normalized growth (S. cerevisiae deletion strains, locus YLR039C, strain RIC1, hits give low values) of the same compound?
Answer: 0.997

Question: And the normalized growth (S. cerevisiae deletion strains, locus YLR058C, strain SHM2, hits give low values)?
Answer: 1.01

Question: What about the normalized growth (S. cerevisiae deletion strains, locus YLR102C, strain apc9, hits give low values) of the same compound?
Answer: 1.03

Question: What about the normalized growth (S. cerevisiae deletion strains, locus YLR113W, strain HOG1, hits give low values) of the same compound?
Answer: 1.14

Question: What about the normalized growth (S. cerevisiae deletion strains, locus YLR221C, strain rsa3, hits give low values) of the same compound?
Answer: 1.04

Question: What about the normalized growth (S. cerevisiae deletion strains, locus YLR258W, strain gsy2, hits give low values) of the same compound?
Answer: 1.02

Question: And the normalized growth (S. cerevisiae deletion strains, locus YLR262C, strain YPT6 (second series), hits give low values)?
Answer: 0.995

Question: And the normalized growth (S. cerevisiae deletion strains, locus YLR262C, strain YPT6, hits give low values)?
Answer: 1.08

Question: And the normalized growth (S. cerevisiae deletion strains, locus YLR268W, strain sec22, hits give low values)?
Answer: 0.981

Question: And the normalized growth (S. cerevisiae deletion strains, locus YLR320W, strain mms22, hits give low values)?
Answer: 1.07

Question: What about the normalized growth (S. cerevisiae deletion strains, locus YLR330W, strain CHS5, hits give low values) of the same compound?
Answer: 1.01

Question: And the normalized growth (S. cerevisiae deletion strains, locus YLR342W, strain FKS1 (second series), hits give low values)?
Answer: 0.854

Question: And the normalized growth (S. cerevisiae deletion strains, locus YLR342W, strain FKS1, hits give low values)?
Answer: 0.958

Question: And the normalized growth (S. cerevisiae deletion strains, locus YLR357W, strain rsc2, hits give low values)?
Answer: 0.882

Question: What about the normalized growth (S. cerevisiae deletion strains, locus YLR370C, strain arc18, hits give low values) of the same compound?
Answer: 1

Question: What about the normalized growth (S. cerevisiae deletion strains, locus YLR371W, strain rom2, hits give low values) of the same compound?
Answer: 1.02

Question: And the normalized growth (S. cerevisiae deletion strains, locus YLR384C, strain iki3, hits give low values)?
Answer: 0.991

Question: And the normalized growth (S. cerevisiae deletion strains, locus YLR418C, strain cdc73, hits give low values)?
Answer: 0.864

Question: And the normalized growth (S. cerevisiae deletion strains, locus YML016C, strain PPZ1, hits give low values)?
Answer: 1.01

Question: And the normalized growth (S. cerevisiae deletion strains, locus YML032C, strain rad52, hits give low values)?
Answer: 1.06

Question: What about the normalized growth (S. cerevisiae deletion strains, locus YML120C, strain ndi1, hits give low values) of the same compound?
Answer: 0.993

Question: And the normalized growth (S. cerevisiae deletion strains, locus YML124C, strain tub3, hits give low values)?
Answer: 1.03

Question: What about the normalized growth (S. cerevisiae deletion strains, locus YMR058W, strain fet3, hits give low values) of the same compound?
Answer: 1.02

Question: And the normalized growth (S. cerevisiae deletion strains, locus YMR078C, strain ctf18, hits give low values)?
Answer: 1.04

Question: What about the normalized growth (S. cerevisiae deletion strains, locus YMR125W, strain sto1, hits give low values) of the same compound?
Answer: 1.06

Question: What about the normalized growth (S. cerevisiae deletion strains, locus YMR129W, hits give low values) of the same compound?
Answer: 1.01

Question: What about the normalized growth (S. cerevisiae deletion strains, locus YMR205C, strain PFK2, hits give low values) of the same compound?
Answer: 1.03

Question: And the normalized growth (S. cerevisiae deletion strains, locus YMR223W, strain ubp8, hits give low values)?
Answer: 0.998

Question: What about the normalized growth (S. cerevisiae deletion strains, locus YMR231W, strain pep5, hits give low values) of the same compound?
Answer: 0.983

Question: And the normalized growth (S. cerevisiae deletion strains, locus YMR307W, strain GAS1, hits give low values)?
Answer: 0.809

Question: What about the normalized growth (S. cerevisiae deletion strains, locus YNL067W, strain RPL9B, hits give low values) of the same compound?
Answer: 0.999

Question: And the normalized growth (S. cerevisiae deletion strains, locus YNL071W, strain lat1, hits give low values)?
Answer: 1.04

Question: And the normalized growth (S. cerevisiae deletion strains, locus YNL128W, strain TEP1, hits give low values)?
Answer: 1.01

Question: And the normalized growth (S. cerevisiae deletion strains, locus YNL153C, strain GIM3, hits give low values)?
Answer: 0.99

Question: And the normalized growth (S. cerevisiae deletion strains, locus YNL183C, strain NPR1, hits give low values)?
Answer: 0.995

Question: What about the normalized growth (S. cerevisiae deletion strains, locus YNL209W, strain ssb2, hits give low values) of the same compound?
Answer: 0.917 (active)

Question: And the normalized growth (S. cerevisiae deletion strains, locus YNL233W, strain BNI4, hits give low values)?
Answer: 0.987

Question: What about the normalized growth (S. cerevisiae deletion strains, locus YNL248C, strain rpa49, hits give low values) of the same compound?
Answer: 1.08

Question: And the normalized growth (S. cerevisiae deletion strains, locus YNL250W, strain rad50, hits give low values)?
Answer: 1.08

Question: What about the normalized growth (S. cerevisiae deletion strains, locus YNL271C, strain bni1, hits give low values) of the same compound?
Answer: 0.978

Question: What about the normalized growth (S. cerevisiae deletion strains, locus YNL298W, strain CLA4, hits give low values) of the same compound?
Answer: 1

Question: What about the normalized growth (S. cerevisiae deletion strains, locus YNL307C, strain MCK1, hits give low values) of the same compound?
Answer: 1.03

Question: And the normalized growth (S. cerevisiae deletion strains, locus YNL322C, strain KRE1 (second series), hits give low values)?
Answer: 1.01

Question: What about the normalized growth (S. cerevisiae deletion strains, locus YNR049C, strain mso1, hits give low values) of the same compound?
Answer: 1.01

Question: And the normalized growth (S. cerevisiae deletion strains, locus YNR052C, strain pop2, hits give low values)?
Answer: 1.01

Question: And the normalized growth (S. cerevisiae deletion strains, locus YOL012C, strain htz1)?
Answer: 1.51

Question: And the normalized growth (S. cerevisiae deletion strains, locus YOL147C, strain pex11, hits give low values)?
Answer: 1.02

Question: What about the normalized growth (S. cerevisiae deletion strains, locus YOR001W, strain rrp6, hits give low values) of the same compound?
Answer: 0.96

Question: What about the normalized growth (S. cerevisiae deletion strains, locus YOR061W, strain CKA2, hits give low values) of the same compound?
Answer: 0.996

Question: What about the normalized growth (S. cerevisiae deletion strains, locus YOR069W, strain VPS5, hits give low values) of the same compound?
Answer: 1.01

Question: And the normalized growth (S. cerevisiae deletion strains, locus YOR070C, strain gyp1, hits give low values)?
Answer: 1.01

Question: What about the normalized growth (S. cerevisiae deletion strains, locus YOR080W, strain dia2, hits give low values) of the same compound?
Answer: 0.996

Question: What about the normalized growth (S. cerevisiae deletion strains, locus YOR083W, strain WHI5, hits give low values) of the same compound?
Answer: 0.958

Question: And the normalized growth (S. cerevisiae deletion strains, locus YOR106W, strain vam3, hits give low values)?
Answer: 0.844 (active)

Question: What about the normalized growth (S. cerevisiae deletion strains, locus YOR136W, strain idh2, hits give low values) of the same compound?
Answer: 1.03

Question: What about the normalized growth (S. cerevisiae deletion strains, locus YOR144C, strain elg1, hits give low values) of the same compound?
Answer: 1.02

Question: What about the normalized growth (S. cerevisiae deletion strains, locus YOR184W, strain ser1, hits give low values) of the same compound?
Answer: 0.999

Question: What about the normalized growth (S. cerevisiae deletion strains, locus YOR231W, strain MKK1, hits give low values) of the same compound?
Answer: 1.04

Question: What about the normalized growth (S. cerevisiae deletion strains, locus YOR265W, strain rbl2, hits give low values) of the same compound?
Answer: 1

Question: And the normalized growth (S. cerevisiae deletion strains, locus YOR270C, strain vph1, hits give low values)?
Answer: 0.964

Question: And the normalized growth (S. cerevisiae deletion strains, locus YOR290C, strain snf2, hits give low values)?
Answer: 1.02

Question: And the normalized growth (S. cerevisiae deletion strains, locus YOR316C, strain cot1, hits give low values)?
Answer: 1.04

Question: And the normalized growth (S. cerevisiae deletion strains, locus YPL051W, strain arl3, hits give low values)?
Answer: 1.07

Question: And the normalized growth (S. cerevisiae deletion strains, locus YPL078C, strain atp4, hits give low values)?
Answer: 0.985

Question: And the normalized growth (S. cerevisiae deletion strains, locus YPL106C, strain sse1, hits give low values)?
Answer: 0.953

Question: And the normalized growth (S. cerevisiae deletion strains, locus YPL240C, strain hsp82, hits give low values)?
Answer: 1.01

Question: What about the normalized growth (S. cerevisiae deletion strains, locus YPL256C, strain CLN2, hits give low values) of the same compound?
Answer: 1.09

Question: What about the normalized growth (S. cerevisiae deletion strains, locus YPR119W, strain clb2, hits give low values) of the same compound?
Answer: 1.04

Question: And the normalized growth (S. cerevisiae deletion strains, locus YPR141C, strain kar3, hits give low values)?
Answer: 1.05

Question: What about the normalized growth (S. cerevisiae deletion strains, locus YPR163C, strain tif3, hits give low values) of the same compound?
Answer: 1.03

Question: What about the normalized growth (S. cerevisiae deletion strains, locus YPR167C, strain met16, hits give low values) of the same compound?
Answer: 1.04

Question: And the normalized growth (S. cerevisiae deletion strains, strain wtn01, hits give low values)?
Answer: 0.998

Question: And the normalized growth (S. cerevisiae strains, strain wild type, hits give low values)?
Answer: 1.01
